Screening data deposited in PubChem by The Scripps Research Institute Molecular Screening Center.
Many of the other results were omitted from the sample, so hits are more common in it than they were.
TTR transcr act: increases transthyretin transcription; SH-SY5Y TTR promoter Gaussia luciferase, luminescence; 100% = recombinant luciferase protein wells; activation, % at 16.7 µM; actives 1.3% (n = 92,000);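 active = activation above the mean of all tested compounds plus 3 SD, cut at about 9.5% in these data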;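 also: cells exposed to compounds for one day before reading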
TTR inh HuH7: counter-screen for TTR activators: TTR transcription inhibitors in HuH7 cells. HuH7 TTR promoter-Gaussia luciferase reporter, luminescence. actives 4% (n = 1,100). shares compounds with TTR transcr act. AID 1117279. inhibition, % at 16.7 µM;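 active = average inhibition above the solvent-only control wells' mean plus 3 SD, cut at about 15% in these data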;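 also: inhibitors lower well luminescence so higher value means more inhibition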
TTR up confirm: human TTR transcription activation, confirmation; shares compounds with TTR transcr act; SHSY5Y TTR promoter Gaussia luciferase, luminescence; 100% = purified Lucia enzyme wells, no cells; AID 1117280; 1,100 tested, under 10 active; activation, % at 16.7 µM;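 active = mean activation above a set limit taken from the earlier primary screen, cut at about 11% in these data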
Of the large screens only hits and unclear results are named; the others gave an inactive call (follow-up assays come after a bar, where shown).

CCOC(=O)c1cccc(-c2cc(C(C)=O)c3n(c2=O)CCC3)c1	none
O=C(NCc1ccco1)c1cc(-c2ccccc2)nn1CC1CC(c2cccnc2)=NO1 (stereo not drawn)	TTR transcr act 10 | TTR inh HuH7 inactive | TTR up confirm inactive
Cc1cc(N2CCC(C)CC2)nc2ccccc12	none
O=C(Nc1ccc2oc(-c3ccncc3)nc2c1)c1ccc2c(c1)OCCO2	none
CC1(C)CC(=O)C=C(c2ccc(CO)cc2)C1=O	none
CN1C(=O)c2cc(NC(=O)C3CCOCC3)ccc2OC[C@@H]2O[C@@H](CC(=O)NCc3ccccc3F)CC[C@@H]21	none
CCN=C1SC(C(=O)Nc2cc(Cl)cc(Cl)c2)CC(=O)N1CC (stereo not drawn)	none
CCC[C@H]1[C@@H](OC(=O)NC2CCCCC2)CC[C@@]23CCCN2C(=O)CCC[C@@H]13	none
Cc1cccc(Nc2nc(N)c([N+](=O)[O-])c(N3CCN(C)CC3)n2)c1	none
COC(=O)[C@]12C[C@H](CC(=O)NCc3cccs3)C(=O)N(Cc3cccc4ccccc34)C1=C[C@H](C(C)C)O[C@@H]2C1CC1	none
C=CCN1C[C@@H](COCc2ccccc2)OCCS1(=O)=O	none
CCc1nnc(NC(=O)CSc2nnc(-c3cc4ccccc4cc3O)n2CCOC)s1	none
CC1=C(C(=O)N2CCOCC2)CC(CC(=O)NCCc2ccccn2)C(=O)N1Cc1ccccc1 (stereo not drawn)	none
CCOc1ccccc1N1CCN(C(=S)NC(=O)C23CC4CC(CC(C4)C2)C3)CC1	TTR transcr act 9.7 | TTR inh HuH7 inactive | TTR up confirm inactive
C[C@@]12C(=O)N(c3ccc(Cl)cc3)C(=O)N1[C@@H]1c3ccccc3OC[C@@H]1[C@H]2c1ccccc1	none
Cc1cc(C)n2nc(-c3cccc(Br)c3)cc2n1	none
CN(Cc1ccccc1)C(=O)OCc1cn(Cc2cccc(F)c2F)nn1	none
COc1cc(NC(=O)c2ccccc2Cl)ccc1NC(=O)c1ccco1	none
CC1(C)OC2OC(C3COC(=O)O3)C(OC(=O)c3ccccc3)C2O1 (stereo not drawn)	TTR transcr act 25 | TTR inh HuH7 inactive | TTR up confirm inactive
CCOC(=O)C1C(=O)CC(C)(O)C(C(=O)OCC)C1c1ccc(SC)cc1 (stereo not drawn)	none
C[C@H]1CN([C@@H](C)CO)S(=O)(=O)c2ccc(Br)cc2O[C@H]1CN(C)C(=O)CN(C)C	none
O=C(Nc1ccc2oc(-c3ccncc3)nc2c1)c1ccc(F)cc1	none
Cc1cc(C)cc(NC(=S)N2CCN(c3ccc(F)cc3)CC2)c1	none
CN1CC(O)([C@H](Cc2ccccc2)NC(=O)OC(C)(C)C)OCC1C(=O)NCc1cccc2ccccc12 (stereo partly drawn)	none
S=C(NCc1cccs1)Nc1cccc2ccccc12	none
COC(=O)c1cccc(Cn2ccc3ccc(-c4ccc5ccn(C(=O)c6ccc(C)cc6)c5c4)cc32)c1	none
CCCCNC(=O)COC(=O)c1ccc(N(C)C)cc1	none
O=C(CNC(=O)c1ccccc1)OC1CCCCC1	none
CN1C(=O)CSc2ccc(NC(=O)NCc3ccc(F)cc3)cc21	none
CCn1c(SCC(=O)Nc2cccc(OC)c2)nnc1-c1ccc(Cl)cc1	none
CCN(CC)C(=O)Cn1ccc(NC(C)=O)nc1=O	none
CCOC(=O)c1cc(N2CCCCC2)nc2ccccc12	none
COC(=O)C(CC(=O)CNC(=O)c1ccccc1)NC(=O)c1ccccc1 (stereo not drawn)	none
O=C1C2C3C=CC(C4CC34)C2C(=O)N1c1cccc2ccccc12 (stereo not drawn)	none
Cc1ccc(C(C)C)c(OCC(=O)OCC(=O)c2c(N)n(C)c(=O)n(C)c2=O)c1	none
C[C@H]1CN([C@@H](C)CO)S(=O)(=O)c2ccc(Br)cc2O[C@@H]1CN(C)C(=O)C1CCOCC1	TTR transcr act 24 | TTR inh HuH7 inactive | TTR up confirm inactive
Brc1cccc(-c2nc3ccc(Br)cn3c2Cc2ccccc2)c1	TTR transcr act 21.7 | TTR inh HuH7 inactive | TTR up confirm inactive
COc1ccc(-c2noc(CCC(=O)Nc3nc4ccccc4s3)n2)cc1	none
Cc1onc(C(=O)N2CCN(C(c3ccccc3)c3ccccc3)CC2)c1Br	none
COC(=O)c1ccc(NC(=O)CSc2nnc(C)n2-c2ccccc2)cc1	none
Cc1ccc2c(n1)sc1c(-c3ccccc3)c(C#N)c(N)nc12	none
COc1cccc(NC(=S)N(Cc2cccc(Br)c2)CC2CCC(C(=O)O)CC2)c1 (stereo not drawn)	none
CNC(=O)COC(=O)c1cc(=O)[nH]c2ccccc12	none
Cc1cccc(C(=O)NCCc2n[nH]c(=S)n2C)c1	none
CCOC(=O)C1=C(c2ccccc2)NC(=O)NC1c1ccc(N(C)C)cc1 (stereo not drawn)	TTR transcr act 14.0 | TTR inh HuH7 inactive | TTR up confirm inactive
CCSc1nc2ccccc2n1S(=O)(=O)c1ccccc1	TTR transcr act 30.5 | TTR inh HuH7 inactive | TTR up confirm inactive
Cc1cccc(NC(=O)C[n+]2cccc(C)c2)c1	none
CCCNc1nc(-c2cc(-c3ccc(Cl)cc3)on2)cc(C(C)C)n1	TTR transcr act 12 | TTR inh HuH7 inactive | TTR up confirm inactive
CC(=O)OC(Cn1nc(C)cc1C)c1ccccc1 (stereo not drawn)	TTR transcr act 10 | TTR inh HuH7 inactive | TTR up confirm inactive
O=C(NCc1ccccc1)C1CCN(c2nc(-c3ccc(Br)cc3)cs2)CC1	none
COc1cccc(NC(=O)Nc2nc3ncccn3c2-c2ccc(F)c(F)c2)c1	none
CN(C)CCNc1ccc(CO)c2oc3ccc(O)cc3c(=O)c12	TTR transcr act 16.0 | TTR inh HuH7 inactive | TTR up confirm 12.8
CC(C)NC(=O)C1(N2C(=O)c3ccccc3C2=O)CCCC1	none
Cc1nn2c3ccccc3n(CCN3CCCCC3)c2nc1=O	TTR transcr act 10.7 | TTR inh HuH7 inactive | TTR up confirm inactive
O=c1[nH]nc(Cc2ccc(Cl)cc2Cl)c2ccccc12	none
CC(C)[C@H](NC(=O)c1ccco1)C(=O)OCC(=O)Nc1cccc(F)c1	none
O=C1c2ccccc2C(O)N1c1ccccc1 (stereo not drawn)	none
COc1ccccc1N1CCN(C(=O)CSc2nnc(NC(=O)C(C)C)s2)CC1	TTR transcr act 13 | TTR inh HuH7 inactive | TTR up confirm inactive
COC(=O)[C@]12C[C@H](CC(=O)NCCc3ccccc3OC)C(=O)N(CCc3ccc(OC)c(OC)c3)C1=C[C@H](COCc1ccccc1)O[C@@H]2C	none
COCO[C@@H]1CC(CO)=C[C@H]2OCO[C@H]21	none
CSCc1c(C(=O)Nc2ccc(N3CCOCC3)cc2)oc2ccccc12	TTR transcr act 14 | TTR inh HuH7 inactive | TTR up confirm inactive
CN1CCN(c2ccc(Cl)cc2NC(=O)/C=C/c2cccc(F)c2)CC1	none
CCn1c(SCC(=O)Nc2ccc(Br)cn2)nnc1C1CC1	none
NC(=O)C1CCN(c2ncc(Br)s2)CC1	none
C[C@H]1CN([C@@H](C)CO)S(=O)(=O)c2ccc(Br)cc2O[C@H]1CN(C)C(=O)Cc1ccccc1	none
CCCNC(=O)c1ccc(N2CCC3(CC2)CC(c2ccccc2)=NO3)c(NC(=O)c2ccco2)c1	TTR transcr act 19 | TTR inh HuH7 19 | TTR up confirm inactive
